# High-throughput results deposited in PubChem by National Center for Advancing Translational Sciences (NCATS).
# NIH3T3 tox – Cytotoxic Profiling in NIH 3T3 Cell Line of Diverse Libraries Using Quantitative High-Throughput Screening; NIH 3T3 viability, CellTiter-Glo ATP luminescence, 48-72 h; Potency, µM (top dose mostly 96.7 µM), inactives show at the top dose activity change, negative = cytotoxicity, hits mostly inhibitors; 94,000 compounds, 4.3% hits; note: % is set by controls: 0 for no effect and ±100 for the full control effect; nearly all actives have a fitted effect of over 55% in size
#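 Cells were seeded at 400 per well, treated with pin-transferred compound, and kept 48 or 72 hr at 37 °C before CellTiter-Glo addition and luminescence imaging of cellular ATP.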
# FLuc inh-1 – Firefly luciferase inhibition profiling of diverse chemical library using quantitative high-throughput screening; purified P. pyralis luciferase, luminescence, biochemical; Potency, µM (top dose mostly 115 µM), most hits filed as inhibitors; 76,000 compounds, 2.5% hits; AID 1347043, 2019; note: % is set by controls: 0 for no effect and ±100 for the full control effect; nearly all actives have a fitted effect of over 65% in size
# Target sequence (P08659 whole entry, looked up): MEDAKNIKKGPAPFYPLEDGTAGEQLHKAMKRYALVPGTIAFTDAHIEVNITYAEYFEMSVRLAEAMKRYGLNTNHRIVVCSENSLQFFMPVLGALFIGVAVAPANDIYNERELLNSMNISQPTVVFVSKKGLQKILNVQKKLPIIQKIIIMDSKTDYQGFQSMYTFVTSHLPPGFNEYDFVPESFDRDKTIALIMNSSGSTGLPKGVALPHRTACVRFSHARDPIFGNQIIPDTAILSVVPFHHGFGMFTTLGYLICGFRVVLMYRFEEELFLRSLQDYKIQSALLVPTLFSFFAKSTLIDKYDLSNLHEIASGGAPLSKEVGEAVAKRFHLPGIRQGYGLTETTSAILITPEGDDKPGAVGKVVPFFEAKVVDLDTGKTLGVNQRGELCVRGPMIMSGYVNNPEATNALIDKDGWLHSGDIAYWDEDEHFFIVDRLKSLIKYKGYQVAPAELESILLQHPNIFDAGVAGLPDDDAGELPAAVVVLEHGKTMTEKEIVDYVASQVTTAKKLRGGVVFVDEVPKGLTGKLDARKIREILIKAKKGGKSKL
#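 Luminescence read by CCD imaging after purified firefly luciferase (10nM final) was added to substrate buffer holding 10uM D-luciferin and 10uM ATP, pH 7.5, pre-dosed with compound.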
# hNpr1 antagonist – Natriuretic polypeptide receptor (hNpr1) antagonism - Primary qHTS | Atrial natriuretic peptide receptor 1 (Homo sapiens), P16066 | HEK293 hNpr1 GloSensor cGMP, ANP-stimulated luminescence | Potency, µM (doses to about 46.3 µM), for the others: at the highest dose activity change, negative = inhibition, most hits filed as inhibitors | 76,000 compounds, 1.6% hits | AID 1347048, 2019; calls by dose curve; note: % is set by controls: 0 for no effect and ±100 for the full control effect; nearly all actives have a fitted effect of over 60% in size
#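 HEK293 cells stably expressing human Npr1 and cGMP GloSensor pGS-40F, loaded 2 h with 2% GloSensor reagent, given compound 30 min at room temperature. Luminescence read before and 20 min after 0.1 nM hNppA.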
# HEK293 tox – Cytotoxic Profiling in HEK 293 Cell Line of Diverse Libraries Using Quantitative High-Throughput Screening; HEK 293 viability, ATP luminescence (CellTiter-Glo), 48-72 h; Potency, µM (top dose mostly 115 µM), inactives show at the top dose activity change, negative = cytotoxicity, actives largely listed as inhibitors; 94,000 compounds, 6.6% hits; AID 1345083, 2018; note: % is set by controls: 0 for no effect and ±100 for the full control effect; nearly all actives have a fitted effect of over 60% in size
#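 Cytotoxicity was scored by loss of ATP-coupled luminescence (CellTiter-Glo) in HEK 293 cells. Compound treatment ran 48 or 72 hr at 37 degree Celsius, 5% CO2, 95% humidity.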
# FLuc SDR -ATP – Firefly luciferase (FLuc-C-HiBiT) SDR gain of signal screen - without ATP; Potency, µM (titrated, usually from 32.7 µM), for the others: top-dose activation (signal gain), usual class: activators; shares compounds with FLuc inh-1; Purified FLuc-C-HiBiT, Nano-Glo HiBiT luminescence, no ATP; 1,300 compounds, 7.8% hits; note: nearly all actives have a fitted effect of over 55% in size
# FLuc SDR ATP – Firefly luciferase (FLuc-C-HiBiT) SDR gain of signal screen - plus ATP; shares compounds with FLuc inh-1; 1,300 compounds, 8.7% hits; Potency, µM (highest dose often 32.7 µM), for the others: top-dose activation (gain of signal), hits mostly activators; purified FLuc-C-HiBiT + ATP, HiBiT complementation luminescence;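 note: signal reports ligand binding via conformational change of the enzyme rather than luciferase catalysis; % of control where 0% means no effect; nearly all actives have a fitted effect of over 55% in size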
# FLuc inh-2 – Firefly luciferase (FLuc-C-HiBiT) enzymatic inhibition screen - Functional assay; 1,300 compounds, 42% hits; AID 1963320, 2024; Potency, µM (series often up to 32.7 µM), for inactives: top-dose activity change, negative = inhibition, most hits filed as inhibitors; purified FLuc-C-HiBiT enzyme, luciferin luminescence; shares compounds with FLuc inh-1; note: % is set by controls: 0 for no effect and ±100 for the full control effect; nearly all actives have a fitted effect of over 70% in size
# An asterisk follows results filed as active; i = inactive; ? = inconclusive; . = not tested or not shown; [ ] = dose if it differs, or a comment. Most compounds without a hit are left out; they make up all but 11% or so of the library. Unless noted, calls come from the whole dose curve; as a rule, active = well fitted curve in the direction sought with a large enough effect; inconclusive = small, poorly fitted or top-dose-only effect, or another doubt; inactive = no such curve, though single readings can be large; an effect the other way counts as inactive or inconclusive. Potency is the fitted concentration of half-maximal effect.
SMILES,NIH3T3 tox,FLuc inh-1,hNpr1 antagonist,HEK293 tox,FLuc SDR -ATP,FLuc SDR ATP,FLuc inh-2
CC(C)NC(=O)C1CCN(C(=O)c2ncn3c2COC(c2ccccc2)C3)CC1 (stereo not drawn),-11.8%,3.55µM*,0.0%,-8.2%,12.9%,4.42µM*,3.51µM*
Cc1ccc(-c2cc(N3CCC(CNC(=O)c4ccc5nc[nH]c5c4)CC3)n[nH]2)cc1,?,14.1µM*,-24.7%,?,19.7%,14.8%,?
CC(C)(C)c1ccc(C(=O)Nc2ccc([C@H]3OCC(=O)N[C@@H]3CO)cc2)cc1,89.1µM*,10µM*,-0.6%[70.6 µM],?,26.8%[49.3 µM],15.6%[49.3 µM],?
c1ccc(COc2ccccc2-c2nc3ccccc3s2)cc1,.,.,.,.,16.2%,13.0%,?
COc1ccc(-c2[nH]nc3ncc(C(=O)NCC4CCOCC4)nc23)c(C)c1,?,i,-3.0%[70.6 µM],?,.,.,.
Brc1ccc(-c2cn3cc(Cc4ccccc4)sc3n2)cc1,.,.,.,.,22.0%,15.2%,?
CCC1Oc2ccc(NC(=O)C3CCCC3)cc2CN(Cc2ccc(F)cc2Cl)C1=O (stereo not drawn),?,i,-19.8%,?,.,.,.
Cc1ccc(-c2cc(C(=O)O)n(C)c2)cc1,-28.9%,15.8µM*,-13.6%,-0.2%,10.8%,?,?
O=C(c1ccc(F)c(F)c1)N1CCN(c2cc(-c3ccc(F)cc3)[nH]n2)CC1,?,i,?,?,.,.,.
O=C1NCCCCCCN(Cc2ccncc2)[C@@H]2CN(C(=O)CCc3ccccc3)CC[C@@H]12,-22.0%,i,-0.3%,-14.5%,.,.,.
CC(C)(C)CN1CCNc2cc(Nc3ccccc3)ncc2C1,50.1µM*,2.24µM*,?,?,?,16.8%[49.3 µM],7.18µM*
COCCN1C(=O)CS(=O)(=O)C12CCN(C(=O)Cc1ccc(Cl)cc1)CC2,-19.0%,i,-2.5%,-8.5%,.,.,.
Cc1ccc(CNC(=O)Nc2cccc(-c3ccc(N4CCOCC4)nn3)c2)cc1,?,1.26µM*,-25.5%,?,?,?,2.79µM*
Cc1cc2c(-c3ccccc3O)nc(-c3c(C)noc3C)cc2[nH]1,?,i,6.5%[70.6 µM],?,.,.,.
Cc1ccc(NC(=O)N2CCc3c(C(=O)NCc4ccco4)cccc32)cc1,?,0.0891µM*,1.12µM*,?,9.89µM*,0.0785µM*,0.0495µM*
COc1cncc(Nc2cnc3ccc(-c4ccccc4OC)nn23)c1,?,i,?,?,.,.,.
CN1CCc2nc3sc(C(=O)Nc4cccc(C#N)c4)c(N)c3cc2C1,.,.,.,.,13.6%,16.0%,-12.1%
CC(Cn1cccn1)Nc1ccc(-c2nc(-c3ccccc3F)no2)cn1 (stereo not drawn),?,3.55µM*,?,44.7µM*,15.0%,?,9.89µM*
CCOC(=O)c1ccccc1NC(=O)Cn1c(-c2cnccn2)nc(C)c(C)c1=O,i,i,1.8%,5.9%,.,.,.
Cc1ccc(-n2nc(C)c([C@@H]3C=C[C@@H](NC(=O)NCc4ccccc4)C3)c2C)cc1Cl,?,7.94µM*,?,-22.8%[172 µM],18.6%[49.3 µM],?,?
CCNC(=O)N1CC(Oc2ccc(-c3nc(-c4ccccc4)no3)cc2)C1,-34.4%,0.631µM*,0.251µM*,?,18.6%,18.8%,?
O=C(NCc1ccccc1)c1cn2cc(-c3ccccc3)sc2n1,-31.7%[138 µM],.,.,-17.7%[172 µM],.,.,.
O=C(Nc1ccc(Cl)cc1)N1CCC(Oc2ncccc2C(=O)N2CCCCC2)C1 (stereo not drawn),?,i,-0.9%,4.2%,.,.,.
COc1ccccc1OCCNC(=O)c1ccc2c(c1)C(O)CCCCCN2C (stereo not drawn),?,i,-12.6%,?,.,.,.
COc1cccc(-c2cc3c(=O)n(CCNC(=O)C4CCN(C(C)=O)CC4)ccn3n2)c1,-5.5%,14.1µM*,6.1%,i,?,?,?
SMILES,NIH3T3 tox,FLuc inh-1,hNpr1 antagonist,HEK293 tox,FLuc SDR -ATP,FLuc SDR ATP,FLuc inh-2
COc1ccc(-c2cc3nc4c(c(=O)n3[nH]2)CN(C(=O)NCc2ccco2)CC4)cc1,?,7.08µM*,-2.0%,?,?,14.2%,11.1µM*
CCN1C(=O)C2CC3(CCN(C(=O)Nc4ccccc4F)CC3)CN2C1=O (stereo not drawn),-13.1%,.,.,3.1%,.,.,.
O=C(NCc1ccccc1)c1c(-c2cccnc2)cc(=O)n2c1CCCC2,-28.8%,.,.,-16.6%,.,.,.
CCN1c2cc(C(=O)Nc3ccc(N(C)C)cc3)ccc2C(=O)N2CCCCC21 (stereo not drawn),?,11.2µM*,-11.6%,44.7µM*,10.8%,11.4%,?
COc1ccc(-c2nc3ccccc3s2)cc1NC(=O)COc1ccc(C)cc1,.,.,.,.,9.4%,6.2%,-10.5%
CC(C)c1noc(CC2CCN(C(=O)c3ccccc3Cl)CC2)n1,?,i,-27.9%,?,.,.,.
CCCNc1cc(N2CCC(CCC(=O)Nc3ccc4c(c3)OCCO4)CC2)ncn1,-19.1%,11.2µM*,?,-25.6%,27.7%,?,9.89µM*
O=C(Nc1ccc(Cl)cc1)Nc1ccc2n(c1=O)C[C@H]1C[C@@H]2CN(C(=O)c2ccc3ccccc3c2)C1,39.8µM*,14.1µM*,-23.4%,28.2µM*,12.5%,8.2%,?
O=C(O)c1cccc(-c2noc(-c3ccccc3F)n2)c1,.,.,.,.,11.1µM*,0.005µM*,0.0062µM*
CCN1CCN(C(=O)c2nc3sccn3c2-c2ccc(C(F)(F)F)cc2)CC1,-10.8%,.,.,-0.6%,.,.,.
Cc1cc(Cn2cc3c4c(cccc42)[C@H](CC(C)C)N[C@H](C(=O)NCc2cncn2C)C3)no1,-20.1%,i,1.6%,?,.,.,.
CCOc1ccc2nc(N3CCN(C(=O)c4ccco4)CC3)sc2c1,.,.,.,.,24.3%,14.9%,?
CCOc1ccccc1NC(=O)N[C@H](Cc1ccccc1)C(=O)N1CCOCCNC(=O)CC1,-11.4%,i,1.1%,-17.6%,.,.,.
Cc1ncc(CC(=O)NCc2ccc3[nH]c(-c4ccccc4F)c(C)c3c2)c(=O)[nH]1,?,12.6µM*,0.0%,?,17.8%,15.2%,?
COc1ccc(-c2cc(N3CCCC(NC(=O)c4cccs4)C3)n[nH]2)cc1 (stereo not drawn),?,14.1µM*,-17.6%,?,20.9%,13.3%,?
Cc1ccc(C2=NC3(CCN(C(=O)Cc4ccc(Cl)cc4)CC3)ON2)cc1,-20.7%,i,-3.4%,-24.7%,.,.,.
